Source: PubChem
Compounds with a hit are over-represented: about 8.1% of the library has one in this group of screens.
ELG1 repair inh: ELG1-dependent DNA repair inhibition; AID 504467; HEK293T ELG1-luciferase reporter, luminescence, 16 h; DNA damage induced by 5-fluorouridine; 330,000 tested, 2.3% active; Potency, µM (top dose mostly 46.1 µM), without a hit: at the highest dose activity change, negative = inhibition, actives largely listed as inhibitors; further: on the % scale 0 is the no-effect control and ±100 the full control effect; nearly all actives have a fitted effect of over 55% in size
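HEK293T cells expressing luciferase-tagged ELG1 (2,000/well) received 5-Fluorouridine plus compound or DMSO for 16 hr at 37 °C. Luciferase was read by ONE-Glo luminescence after 30 min at room temperature.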
KB-3-1 cytotox: kills parental KB-3-1 adenocarcinoma cells; Potency, µM (highest dose often 46.1 µM), usual class: cytotoxic; KB-3-1 viability, CellTiter-Glo ATP luminescence, 72 h; 400,000 tested, 1.4% active; further: on the % scale 0 is the no-effect control and ±100 the full control effect; nearly all actives have a fitted effect of over 60% in size
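Here the drug-naive KB-3-1 line serves as comparator for MDR sub-line selectivity; cells received compound titrations, 72 h at 37 °C, then CellTiter-Glo readout.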
SW480 rerep: induces DNA re-replication in SW480 colon adenocarcinoma cells | SW480 DNA re-replication, Hoechst DNA content imaging, 48 h | Potency, µM (highest dose often 46.1 µM), without a hit: top-dose re-replication activation, hits mostly activators | 340,000 tested, 1.8% active; further: % of control where 0% means no effect; nearly all actives have a fitted effect of over 55% in size
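SW480 cells exposed to compounds for 48 hr at 37 C, 5% CO2, then Hoechst-stained 40 min. Nuclear DNA content imaged by fluorescence scanning (405 nm excitation, 500-530 nm emission); re-replication scored as increased high-intensity nuclei.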
MCF10A rerep: DNA re-replication induction in MCF 10a cells; MCF 10A DNA re-replication, Hoechst nuclear intensity, 48 h; Potency, µM (highest dose often 46.1 µM), without a hit: top-dose activity, positive = re-replication, actives largely listed as activators; 350,000 tested, 2.9% active; further: % of control where 0% means no effect; nearly all actives have a fitted effect of over 50% in size
KB-V1 MDR tox: kills drug-selected multidrug resistant KB-V1 cells; KB-V1 MDR cells viability, CellTiter-Glo, 72 h; Potency, µM (doses to about 46.1 µM), hits mostly cytotoxic; 400,000 tested, 3.4% active; further: on the % scale 0 is the no-effect control and ±100 the full control effect; nearly all actives have a fitted effect of over 60% in size
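In this primary screen, KB-V1 cells overexpressing P-gp are incubated with library compounds (lowest to highest concentration) for 72 h at 37 degrees C before a luminescent ATP viability read.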
Numbers without * were called inactive; i = inactive; u = inconclusive; x = no result shown. The call rests on the fitted dose curve; in most records, active means well fitted curve in the direction sought with a large enough effect; inconclusive means small, poorly fitted or top-dose-only effect, or another doubt; inactive means no such curve, though single readings can be large; an effect the other way counts as inactive or inconclusive. Potency means the concentration at half of the fitted maximal effect.

SMILES	ELG1 repair inh	KB-3-1 cytotox	SW480 rerep	MCF10A rerep	KB-V1 MDR tox
CCOc1cccc(C2C(C(=O)c3ccc(C)o3)=C(O)C(=O)N2c2nnc(C)s2)c1 (stereo not given)	x	i	-1.3%	13.7%	i
O=c1c2ccccc2nc(-c2ccoc2)n1CCc1ccccc1	u	u	8.2%	u	11.6µM*
O=C(CN1CCN(CC(=O)Nc2ccccc2Cc2ccccc2)CC1)Nc1ccccc1Cl	25.9µM*	u	-0.3%	16.3%	u
Cc1ccnc(NC(=S)N2CCN(C)CC2)c1	x	i	x	x	i
CCN(CC)S(=O)(=O)c1ccc(N2CCN(C)CC2)c(NC(=O)Nc2ccc(C)cc2)c1	u	i	1.8%	11.6µM*	i
O=c1[nH]c2ccccc2nc1/C=C/c1ccc(Cl)cc1	u	i	20.6µM*	18.4µM*	i
COC(=O)C1(Cc2ccc3c(c2)CCC3)Cc2ccc3c(c2C1=O)CCC3 (stereo not given)	x	5.8µM*	u	9.2µM*	4.61µM*
Cc1ccc(C)c(N2CCN(C(=O)CN3C(=O)COc4ccc(S(=O)(=O)N5CCC(C)CC5)cc43)CC2)c1	x	i	x	x	u
COc1cc(S(=O)(=O)N2CCOCC2)ccc1NC(=O)COC(=O)CC12CC3CC(CC(C3)C1)C2	18.4µM*	i	1.0%	13.4%	u
CCN1C(=O)c2ccccc2S(=O)c2ccc(C(=O)N3CCN(c4cccc(Cl)c4)CC3)cc21 (stereo not given)	x	u	x	x	i
NC(=O)C1CCN(c2ncc(-c3ccc4c(c3)OC(F)(F)O4)s2)CC1	x	i	x	x	i
CCC[C@@H]1Cc2ccccc2N1C(C)=O	20.5%	i	-4.9%	15.1%	i
CC(C)c1cc(NCCOCCO)n2c(nc3ccccc32)c1C#N	u	i	u	7.4%	i
CC(Oc1cc(-c2ccccc2)cc2ccccc12)C(=O)N1CCOCC1 (stereo not given)	u	u	5.7%	15.5%	6.51µM*
C=CCN(c1ccccc1)S(=O)(=O)c1cccc(C(=O)NCc2ccncc2)c1	8.2µM*	i	-5.9%	2.9%	u
CCN=c1scc(C)n1/N=C/c1cc(Br)c(O)c(OC)c1	5.8µM*	i	7.0%	20.6µM*	i
Cc1cccc(CSc2ccc3nnc(-c4cccnc4)n3n2)c1	15.3%	i	-2.7%	-4.9%	i
Clc1cccc(-c2ccc(C=Nc3ccc(N4CCOCC4)cc3)o2)c1Cl	12.5%	i	u	20.6µM*	i
Cc1cccc(N2CCN(C(=O)CSCc3c(C)noc3C)CC2)c1C	9.9%	3.66µM*	14.1%	10.6%	1.84µM*
Cc1ccc(S(=O)(=O)N2CCCCC2)cc1C(=O)N1C(C)CCCC1C (stereo not given)	u	i	-3.5%	u	i
O=C(NCCc1ccc(Cl)cc1)c1ccc2nc(N3CCOCC3)sc2c1	10.8%	i	4.0%	20.6µM*	i
COC(=O)c1ccccc1NC(=O)CSCC(=O)Nc1ccccc1OC	-6.5%	i	2.0%	3.5%	9.2µM*
O=C(COC(=O)/C=C/c1ccccc1)Nc1ccc(Cl)cn1	-4.0%	i	-11.1%	-0.1%	i
COc1cccc(CNc2nc3cc(-c4ccc(C)cc4)sc3c(=O)n2C)c1OC	x	u	x	x	11.6µM*
CCn1c(NC(=O)c2ccc(C)cc2)c2ccccc2nc1=O	12.2%	i	-2.5%	7.5%	11.6µM*
SMILES	ELG1 repair inh	KB-3-1 cytotox	SW480 rerep	MCF10A rerep	KB-V1 MDR tox
COc1ccc(N(C)C(=S)Nc2ccc3nc(C)c(C)nc3c2)cc1	u	i	-9.8%	14.8%	13µM*
COc1ccccc1NC(=O)COC(=O)CC(C)(C)CC1=NS(=O)(=O)c2ccccc2N1	u	i	-3.8%	6.5%	i
Cc1ccc(C)c(N2CCN(C(=O)Cn3ncc4ccsc4c3=O)CC2)c1	x	16.4µM*	x	x	4.11µM*
Cc1ccccc1OCCn1c(=O)sc2ccccc21	u	i	4.2%	0.3%	i
COc1cccc(C(N)c2nc(-c3csc4ccccc34)cs2)c1 (stereo not given)	x	7.31µM*	x	x	8.2µM*
Cc1cccc(-c2cc3nc4c(c(N5CCCC(O)C5)n3n2)CCC4)c1 (stereo not given)	16.4µM*	i	6.5%	3.6%	u
CCOc1ccc(OCC)c(NS(=O)(=O)c2cc(-c3cc(C)no3)ccc2C)c1	x	i	x	x	i
CCOc1ncccc1C(=O)N1CCN(C(=O)c2ccccc2)CC1	-8.5%	u	5.7%	3.7%	i
COc1cc2c(cc1OC)CN(C(=O)CSc1nc(C)cc(C)c1C#N)CC2	2.59µM*	i	-2.9%	16.4%	i
O=c1cc(-c2ccccc2)oc2ccccc12	u	i	-53.0%	u	i
COc1ccc(S(=O)(=O)N2CCOCC2)cc1NC(=O)COC(=O)c1ccc([N+](=O)[O-])s1	23.1µM*	u	3.4%	3.7%	i
Fc1ccc(Sc2nc(-c3ccccc3)nnc2C(F)(F)F)cc1	u	16.4µM*	u	3.66µM*	i
CSc1nc(Cl)c(C#N)c(-c2ccc(C)cc2)n1	u	i	-6.9%	3.3%	i
COC(=O)[C@@]12C[C@@H](CC(=O)N3CCC(c4ccccc4)CC3)C(=O)N(Cc3ccco3)C1=CCC(C)(C)C2	x	i	x	x	u
CSc1ccccc1NC(=O)C1(C)CCN1C(=O)Cc1ccc(-c2ccccc2)cc1 (stereo not given)	x	i	x	x	u
CC(C)CC(OC(=O)c1nsc(Cl)c1Cl)C(=O)NCC1CCCO1 (stereo not given)	11.0%	i	-1.8%	-0.9%	i
Cc1ccc2nc(NCc3ccccc3)c3nncn3c2c1	x	i	x	x	u
COc1ccc(NC(=O)C2CCN(S(=O)(=O)c3c(C)noc3C)CC2)cc1	u	i	2.3%	13.3%	i
COc1cc(-c2nc(C(=O)NC3CCCCC3)cc3c2[nH]c2ccccc23)cc(OC)c1OC	5.8µM*	i	-4.5%	2.1%	i
COc1cc([N+](=O)[O-])cc(/C=N/NC(=O)c2cccnc2)c1O	u	u	u	6.51µM*	i
O=C1CCCc2cc(S(=O)(=O)NCC3CCC(C(=O)NCc4ccc(F)cc4)CC3)ccc2N1 (stereo not given)	x	i	x	x	i
Cc1nc(Nc2ccc(Cl)cc2)c2nnn(Cc3ccccc3)c2n1	-1.4%	i	11.3%	23.1µM*	u
